Test system: RARa:RXR (NR concentration 270 nM, RXRa partner concentration 90 nM)
Assay: PBM binding z-score (relative to random genomic background probes); higher = stronger binding; sequences stand for … in GC…GCGATTGACAGCGTAGAATGAAGG
Summary of the method: (§1)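 Probes were double-stranded and carried 34-nt variable regions with direct-repeat seeds, single-nucleotide variants, half-site ablations and random human genomic background sequences, printed on custom Agilent 4×180K protein-binding microarrays. Arrays were incubated 1 h with ligand-free nuclear receptor dimers in PBS pH 7.4, 2% milk, 0.02% Triton X-100, 1 mM DTT, 0.2 mg/mL BSA and 0.4 mg/ml salmon testes DNA. Antibodies against each partner (one per run) detected binding, and scanned fluorescence was regression-normalized. Binding z-scores use the random background probes as reference.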

Sequence	PBM binding z-score
ATATGTAGGTTATCGGGGCATTCAGTTTGCGCAT	1.04
TCTAGTTGGTCAAATGTCACACACTCGAAATGCG	1.67
CTACCAAGGTGAACAAGGTCGTTGGTTACTATTC	2.28
TCTTGTAGGTCAGCAGGTTAAGAAAGCTGGCCAA	2.84
CGAACTTGGTCAGAACAGGACAGTGAAGGATGAT	0.0937
ACAGACAGGTGAGTGAAGGTAACTGAGCTGGACG	0.487
TCTATTAGTTGAAGGGCATCCGACGAGTCCGTTT	0.683
AGTCAAAGTTCATCTAGGTAAAGTAAGATATGCT	4.38
CCTTACGGGTCAAGGTTACAGCACGGGTGGTACG	4.47
CAAACTACGTCAAGGTCAAAGTCGGTTTGTGCCA	4.28
CCTCGGAGGACATCAGGAGGTCAGAGCTGCCAGA	2.43
AGAACGAGGGCAATGAGTTGGTAGCACGGGTGGC	0.0918
AGTTAAAGTTCAGGACGAGGTAACGTAAAGCACG	2.66
ACAGACAGGTGAGTGCAGGTAACTCAGCTGGACG	-0.416
TCATATAGGTAAAAGGTGAAAGCCGGTGTGGTAA	2.92
GCTGCTTGGTCAGGTTGGTCAGCTAACGGGTACG	-0.108
CCTTACGGGTCACTCCAGGTTAGAGCATCGGAGT	3.52
CCTACTGGGCCAAAAAGGACATTGATGCCGATAA	-0.191

Test system: RARa homodimer (NR concentration 270 nM)
Assay: as above
Summary of the method: as §1

Sequence	PBM binding z-score
CTACCAAGGTGAACAAGGTCGTTGACTACTATTC	0.269
GCTAGCTGGTCAGTAAAAGGTCACACACCGGTCG	2.36
AGTCAAAGTTCACTAGGTAACGTCAGATTCAGCT	1.07
CTCGAAAGGTAGGTTGAGGTGAGTATACGGATAA	-0.0281
TCATATAGGTAAATGCGAGGTGAAAGTCCGATCT	1.15
TAGCCTAGGGCATTGGGCCAGTATAGTACGCATC	-1.17
ATCTCTAGGTAAAGTTCAGTAAAAGATCGATAGA	2.26
CAGCCTAGGTCAGGGCTAGTATAGGAGGAACGTT	-0.159
CAGACTAGGTCAGGGCCAGTATAGGAGGAACGTT	-0.255
CCTCGGAGGACAGAAGGTCAGAGTTGTCCGCTTT	0.0194
CTCGAAAGGTCGGTTGAGGTGAGTATCCGGATAA	-0.322
ATCGAAAGGTCGAGGTGAGTATAGAGAAAGGGAA	0.75
AATACAGGGTCATCGTAGGCCAAAGTACGCACAG	1.3
CGTCCAAGCTCAATGCTAGGTCAGTGAAAGCATT	-0.477
ATCTCTAGGTAAAGATAGTTCAGTGACTGCAAAT	1.52
TCTATTAGTTGAAGGGCAACCGGCGAGTCCGTTT	0.951
CTCGAAACGTCGGTTGAGGTGAGTATACGGATAA	-0.037
ACTAGCAGGCCAAGGGACACTCAAGATTAGTCCG	-0.11
TTACCAAGGTTAAGGTCGTTGATCCCTCTGTAGA	-0.0492
GCTGCTAGGTCAGGTTGGACAGCTAACGGGTACG	-0.846

Sequence	PBM binding z-score
GCTATTCGTTGAAAGGGCAACCGAATGATTCTCG	0.463
CAAACTAGGTCAAAGGTCAATGTCGAGCCAACCA	4.59
ATATGTAGGTTATCGGGGCATTCAGTTTGCGCAT	1.6
TCTAGTTGGTCAAATGTCACACACTCGAAATGCG	1.52
CTACCAAGGTGAACAAGGTCGTTGGTTACTATTC	0.473
TCTTGTAGGTCAGCAGGTTAAGAAAGCTGGCCAA	0.787
CGAACTTGGTCAGAACAGGACAGTGAAGGATGAT	-0.39
ACAGACAGGTGAGTGAAGGTAACTGAGCTGGACG	-0.0985
TCTATTAGTTGAAGGGCATCCGACGAGTCCGTTT	1.77
AGTCAAAGTTCATCTAGGTAAAGTAAGATATGCT	2.12
CCTTACGGGTCAAGGTTACAGCACGGGTGGTACG	0.176
CAAACTACGTCAAGGTCAAAGTCGGTTTGTGCCA	0.409
CCTCGGAGGACATCAGGAGGTCAGAGCTGCCAGA	0.115
AGAACGAGGGCAATGAGTTGGTAGCACGGGTGGC	-0.865
AGTTAAAGTTCAGGACGAGGTAACGTAAAGCACG	0.705
ACAGACAGGTGAGTGCAGGTAACTCAGCTGGACG	-0.183
TCATATAGGTAAAAGGTGAAAGCCGGTGTGGTAA	0.942
GCTGCTTGGTCAGGTTGGTCAGCTAACGGGTACG	-0.538
CCTTACGGGTCACTCCAGGTTAGAGCATCGGAGT	0.0194
CCTACTGGGCCAAAAAGGACATTGATGCCGATAA	0.526

— the supplement of paper PMC6555819
